The target of this assay is furin, P09958. The assay is described as follows: furin cleavage Z-score vs untreated control; higher = more cleavage, active = 3.5 or more, inactive = 1 or less, 8 variable residues between constant flanks. A digest of the protocol:
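Furin-free reactions served as the baseline for the cleavage Z-score, which is the log read count lowess-adjusted and scaled by median absolute deviation. Counts came from released DNA, adapter-tagged by PCR and sequenced. Purified furin had cut 8-mer peptides fused to a cDNA oligonucleotide on magnetic beads during 7.5, 15 or 30 min at 1:10 enzyme:substrate.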

This is one part of the list. No count for the full screen is at hand.
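Also: purified furin at 1:10 enzyme:substrate in 50 mM HEPES pH 7.5.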

Sequence of furin, P09958 (P09958 whole entry, the tested form may be a part): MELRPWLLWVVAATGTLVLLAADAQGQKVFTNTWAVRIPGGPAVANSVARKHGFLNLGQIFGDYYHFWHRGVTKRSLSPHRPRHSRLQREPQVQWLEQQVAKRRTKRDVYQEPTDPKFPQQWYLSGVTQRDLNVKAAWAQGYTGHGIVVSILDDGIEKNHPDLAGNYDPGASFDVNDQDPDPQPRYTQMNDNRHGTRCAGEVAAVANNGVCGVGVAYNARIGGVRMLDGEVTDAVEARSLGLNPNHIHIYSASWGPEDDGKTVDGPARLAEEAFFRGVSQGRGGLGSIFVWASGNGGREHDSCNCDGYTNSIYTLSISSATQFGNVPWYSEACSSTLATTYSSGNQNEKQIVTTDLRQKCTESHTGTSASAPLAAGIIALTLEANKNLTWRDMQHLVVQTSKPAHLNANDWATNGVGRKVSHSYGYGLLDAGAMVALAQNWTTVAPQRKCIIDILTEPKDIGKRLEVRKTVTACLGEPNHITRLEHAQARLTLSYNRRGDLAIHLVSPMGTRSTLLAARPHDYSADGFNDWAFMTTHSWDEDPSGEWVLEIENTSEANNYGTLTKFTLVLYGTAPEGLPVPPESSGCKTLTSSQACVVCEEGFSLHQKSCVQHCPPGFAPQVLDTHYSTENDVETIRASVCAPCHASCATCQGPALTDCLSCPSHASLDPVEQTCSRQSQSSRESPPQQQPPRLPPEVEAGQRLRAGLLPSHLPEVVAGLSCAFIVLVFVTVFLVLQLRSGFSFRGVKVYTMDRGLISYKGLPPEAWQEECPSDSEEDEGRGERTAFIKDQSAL

As to CADLARHYKSAGNASASA [FS-982], the “furin cleavage Z-score” value (7.5 min) came out at 1.07, the “furin cleavage Z-score” value (15 min) is -0.538 (inactive) and the “furin cleavage Z-score” value (30 min) was -1.88 (inactive).

As to CAYKGVWRVDAGNASASA [HC1168], the “furin cleavage Z-score” value is -0.715 (inactive) (7.5 min), -0.703 (inactive) (15 min) and 0.326 (inactive) (30 min).

As to CAHFLSQTKQAGNASASA [HC946], the “furin cleavage Z-score” value is -1.62 (inactive) (7.5 min), -0.0771 (inactive) (15 min) and 0.398 (inactive) (30 min).

As to CASTPCSAHYAGNASASA [HC2569], the “furin cleavage Z-score” value (7.5 min) was -0.833 (inactive), the “furin cleavage Z-score” value (15 min) was 0.198 (inactive) and the “furin cleavage Z-score” value (30 min) was 0.946 (inactive).

In the case of CATTRVRRRSAGNASASA [FS-1100], the “furin cleavage Z-score” value was 8.61 (active) (7.5 min), 10.7 (active) (15 min) and 6.67 (active) (30 min).

As to CAVFGPLWILAGNASASA [HC608], the “furin cleavage Z-score” value runs as follows: (7.5 min) -0.487 (inactive); (15 min) -1.14 (inactive); (30 min) -0.989 (inactive).

In the case of CARTPRSSSAAGNASASA [FS-2833], the “furin cleavage Z-score” value (7.5 min) is 0.99 (inactive), the “furin cleavage Z-score” value (15 min) is -0.243 (inactive) and the “furin cleavage Z-score” value (30 min) is 2.32.

In the case of CARRPRRVIAAGNASASA [FS-2179], the “furin cleavage Z-score” value reads like this: (7.5 min) -0.112 (inactive); (15 min) 2.08; (30 min) 3.81 (active).

Regarding CARRPRRVEAAGNASASA [FS-1921], the “furin cleavage Z-score” value is, setting by setting: (7.5 min) 1.67; (15 min) 1.82; (30 min) 3.69 (active).

With CARRLRDQEAAGNASASA [FS-1781], the “furin cleavage Z-score” value was 0.143 (inactive) (7.5 min), -1.21 (inactive) (15 min) and -0.196 (inactive) (30 min).

In the case of CARRPRQKEAAGNASASA [FS-2782], the “furin cleavage Z-score” value reads like this: (7.5 min) 0.0199 (inactive); (15 min) -1.9 (inactive); (30 min) -0.838 (inactive).

With CARRPQDVKFAGNASASA [HC169], the “furin cleavage Z-score” value was -0.409 (inactive) (7.5 min), -1.01 (inactive) (15 min) and -0.285 (inactive) (30 min).

On to CARTPREVEAAGNASASA [FS-2467], for which the “furin cleavage Z-score” value was 1.78 (7.5 min), 1.61 (15 min) and 4.16 (active) (30 min).

For the sequence CARRPRHLSAAGNASASA [FS-1837], the “furin cleavage Z-score” value is 5.27 (active) (7.5 min), 4.94 (active) (15 min) and 5.51 (active) (30 min).

For the sequence CAALMTGYTGAGNASASA [HC880], the “furin cleavage Z-score” value was -1.03 (inactive) (7.5 min), -2.97 (inactive) (15 min) and -0.313 (inactive) (30 min).

Turning to CAEFVVCCSMAGNASASA [HC2127], the “furin cleavage Z-score” value (7.5 min) is -1.01 (inactive), the “furin cleavage Z-score” value (15 min) is 0.711 (inactive) and the “furin cleavage Z-score” value (30 min) is -0.748 (inactive).

With CASTNCSAHLAGNASASA [HC2521], the “furin cleavage Z-score” value was 1.3 (7.5 min), -0.319 (inactive) (15 min) and 0.484 (inactive) (30 min).

CAESYSSMPPAGNASASA [HC1352]: the “furin cleavage Z-score” value was 0.813 (inactive) (7.5 min), -0.573 (inactive) (15 min) and -0.906 (inactive) (30 min).

In the case of CAMDVVCCSMAGNASASA [HC2106], the “furin cleavage Z-score” value by setting is: (7.5 min) -0.103 (inactive); (15 min) -0.752 (inactive); (30 min) -0.482 (inactive).

In the case of CARDWAHNGLAGNASASA [HC639], the “furin cleavage Z-score” value by setting is: (7.5 min) 0.358 (inactive); (15 min) -0.707 (inactive); (30 min) 0.626 (inactive).

In the case of CARGKRHATKAGNASASA [FS-2015], the “furin cleavage Z-score” value runs as follows: (7.5 min) 7.59 (active); (15 min) 7.53 (active); (30 min) 7.79 (active).

Consider CARGKRRREKAGNASASA [FS-2017], for which the “furin cleavage Z-score” value (7.5 min) is -0.00549 (inactive), the “furin cleavage Z-score” value (15 min) is -0.584 (inactive) and the “furin cleavage Z-score” value (30 min) is -1.52 (inactive).

As to CARGKRQATAAGNASASA [FS-2016], the “furin cleavage Z-score” value was 7.14 (active) (7.5 min), 9.61 (active) (15 min) and 6.1 (active) (30 min).

With CAQRKRGGTAAGNASASA [WN1], the “furin cleavage Z-score” value (7.5 min) was -1.04 (inactive), the “furin cleavage Z-score” value (15 min) was 0.079 (inactive) and the “furin cleavage Z-score” value (30 min) was -0.249 (inactive).

Regarding CARGKRYSYKAGNASASA [FS-2019], the “furin cleavage Z-score” value (7.5 min) was 0.222 (inactive), the “furin cleavage Z-score” value (15 min) is 0.712 (inactive) and the “furin cleavage Z-score” value (30 min) turned out to be 1.19.

As for CAGERCDLEDAGNASASA [HC485], the “furin cleavage Z-score” value reads like this: (7.5 min) 0.0125 (inactive); (15 min) -0.597 (inactive); (30 min) 0.387 (inactive).

Regarding CASSYGFQYSAGNASASA [HC1465], the “furin cleavage Z-score” value was 1.75 (7.5 min), 0.0331 (inactive) (15 min) and -0.209 (inactive) (30 min).

Values taken from the supplement of paper PMC3545927.
